Results reported in PubChem BioAssay (EPA / NIEHS).
Results filed as inconclusive are left out. Where a structure was tested more than once in an assay, its records may differ in their call. Calls of active or inactive are those of the source. Rule for the calls, unless noted: active = hit-call score of the fitted dose curve at least 0.9, where 1 is the maximum; inactive = score below 0.9.

What was measured:
[1] = molecular target: Nuclear respiratory factor 1 (Homo sapiens) (UniProt Q16656); experiment: ATG_NRF1_CIS: Attagene CIS-FACTORIAL HepG2 Assay for human Nuclear Respiratory Factor 1 (NRF1) Orphan Gene (AID 2282987); conditions: HepG2 NRF1 cis-element reporter, Attagene multiplex; actives raise or lower the signal
Summary of the method: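 HepG2 cells transiently transfected with multiple reporter transcription units under cis-regulatory promoter control, so endogenous transcription-factor activity is read. After 24 h compound exposure, reporter mRNA quantified by RT-PCR, fluorescent labelling, HpaI digestion and capillary electrophoresis; bidirectional fitting versus DMSO.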

[2] = molecular target: Myc proto-oncogene protein (Homo sapiens) (UniProt P01106); experiment: ATG_Myc_CIS: Attagene CIS-FACTORIAL HepG2 Assay for human Myelocytomatosis (Myc) Proto-Oncogene Transcription Factor (AID 2282990); conditions: HepG2, Attagene cis-reporter transcription factor activity; actives raise or lower the signal
Summary of the method: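 Transiently transfected HepG2 cells bearing cis-promoter reporter units for endogenous transcription factors; 24 h exposure. Reporter mRNA measured by RT-PCR, 6-FAM primer extension, HpaI cut and capillary electrophoresis; bidirectional fit relative to DMSO.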

[3] = ATG_NF_kB_CIS: Attagene CIS-FACTORIAL HepG2 Assay for human Nuclear Factor Kappa B (NF-kB) (AID 2282991); conditions: HepG2 Attagene cis-factorial NF-kB reporter mRNA; actives raise or lower the signal
Summary of the method: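 HepG2 cells transiently transfected with multiplexed cis-element reporter units measuring endogenous transcription factor activity; reporter mRNA read 24 h after dosing by RT-PCR, fluorescent labelling, HpaI digestion and capillary electrophoresis. Bidirectional fit against DMSO baseline.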

[4] = ATG_NRF2_ARE_CIS: Attagene CIS-FACTORIAL HepG2 Assay for human Nuclear Factor Erythroid 2 Related Factor 2 (NFR2) response to Antioxidant Response Elements (ARE) (AID 2282992); conditions: HepG2 Attagene ARE/NRF2 reporter, transcription factor activity; actives raise or lower the signal;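 for AC50: reporter mRNA level measured by RT-PCR and capillary electrophoresis fluorescence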
Summary of the method: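 Fluorescence intensity of reporter-specific cDNA fragments, separated by capillary electrophoresis, reflects mRNA induction in transfected HepG2 cells at 24 h. Activity is fitted bidirectionally, DMSO serving as baseline.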

[5] = ATG_Oct_MLP_CIS: Attagene CIS-FACTORIAL HepG2 Assay for human Octamer-Binding Transcription Factor (Oct) (AID 2282993); conditions: HepG2 Attagene cis-factorial Oct reporter, mRNA; actives raise or lower the signal
Summary of the method: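 Readout is reporter transcript level from RT-PCR with fluorescent primer extension and capillary electrophoresis, fitted in both directions against DMSO. Transfected HepG2 reporter units report endogenous factor activity after 24 h dosing.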

[6] = molecular target: Cellular tumor antigen p53 (Homo sapiens) (UniProt P04637); experiment: ATG_p53_CIS: Attagene CIS-FACTORIAL HepG2 Assay for human p53 Transcription Factor (AID 2282994); conditions: HepG2 p53 cis-element reporter, Attagene mRNA; actives raise or lower the signal
Summary of the method: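 Transiently transfected HepG2 (multiple cis reporter transcription units); exposure 24 h; reporter RNA via RT-PCR, 6-FAM extension, 2 h HpaI digest at 37 C, CE detection; DMSO baseline.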

[7] = BSK_3C_TissueFactor: BioMAP Diversity Plus: 3C Assay for Tissue Factor Biomarker Activity (AID 2282997); conditions: BioMAP 3C HUVEC, tissue factor biomarker readout; actives raise or lower the signal
Summary of the method: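 In this endothelial system, HUVEC are treated for 24 h and Tissue Factor is assessed by ELISA, normalised to DMSO.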

[8] = BSK_3C_uPAR: BioMAP Diversity Plus: 3C Assay for Urokinase-type plasminogen activator receptor (uPAR) Biomarker Activity (AID 2282998); conditions: BioMAP 3C HUVEC, uPAR biomarker ELISA; actives raise or lower the signal
Summary of the method: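 Cell-surface uPAR on HUVEC (3C system) read by ELISA at 24 h post-treatment, with DMSO as baseline and fitting in both directions. Parallel cultures stained with SRB to flag overt cytotoxicity.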

[9] = BSK_3C_VCAM1: BioMAP Diversity Plus: 3C Assay for Vascular cell adhesion molecule 1 (VCAM1) Biomarker Activity (AID 2282999); conditions: BioMAP 3C HUVEC, VCAM1 ELISA, cytokine-stimulated; actives raise or lower the signal
Summary of the method: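 HUVEC primary cells, 24 h compound exposure; VCAM-1 by ELISA; gain/loss of signal fitted bidirectionally vs DMSO baseline.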

[10] = BSK_4H_Eotaxin3: BioMAP Diversity Plus: 4H Assay for Eotaxin 3 Biomarker Activity (AID 2283000); conditions: primary human endothelial cells (HUVEC); actives raise or lower the signal
Summary of the method: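 ELISA quantitation of CCL26 (Eotaxin-3) protein from chemically dosed human vascular endothelial cells at 24 h; increases and decreases both scored relative to DMSO-treated baseline.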

[11] = read-out: Intercellular Adhesion Molecule 1 (ICAM1), ICAM1 (gene 3383); experiment: BSK_3C_ICAM1: BioMAP Diversity Plus: 3C Assay for Intercellular Adhesion Molecule 1 (ICAM1) Biomarker Activity (AID 2283003); conditions: primary human endothelial cells (HUVEC); actives raise or lower the signal
Summary of the method: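 Using DMSO as baseline, bidirectional curve fitting was applied to ICAM-1 ELISA signals from HUVEC in the 3C system, measured 24 h after compound addition.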

[12] = molecular target: human Retinoic Acid Receptor beta (RARb), RARB (gene 5915) (UniProt P10826); experiment: ATG_RARb_TRANS: Attagene TRANS-FACTORIAL HepG2 Assay for human Retinoic Acid Receptor beta (AID 2283004; active = hit-call score of the fitted dose curve at least 0.9, where 1 is the maximum)
Summary of the method: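 Fluorescent capillary-electrophoresis detection of GAL4-UAS reporter mRNA defines the endpoint, with induction over DMSO-treated wells scored as activity. Transiently transfected human hepatoma HepG2 cells expressing exogenous NR–Gal4 proteins are exposed to test chemicals for 24 h.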

[13] = BSK_3C_Proliferation: Cell Proliferation Assessment in the BioMAP Diversity Plus: 3C Assay (AID 2283006); conditions: primary human endothelial cells (HUVEC);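 for AC50: potency may reflect either rise or fall in cell number versus DMSO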
Summary of the method: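 Measured here: sulforhodamine B (0.1%) staining of TCA-fixed sub-confluent umbilical vein endothelial cultures 48 h post-dosing, absorbance 560 nm. DMSO served as negative control and baseline; both signal gain and loss were modelled.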

[14] = molecular target: Peroxisome proliferator-activated receptor gamma (Homo sapiens) (UniProt P37231); experiment: ATG_PPARg_TRANS: Attagene TRANS-FACTORIAL HepG2 Assay for human Peroxisome Proliferator-activated Receptor-gamma (PPARg) (AID 2283007; active = hit-call score of the fitted dose curve at least 0.9, where 1 is the maximum)
Summary of the method: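 HepG2 cells transiently transfected with multiplexed GAL4-UAS reporter units and exogenous chimeric NR-Gal4 proteins; reporter mRNA quantified after 24 h compound exposure by RT-PCR, fluorescent labelling, HpaI digestion and capillary electrophoresis; gain-of-signal fitted versus DMSO baseline.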

[15] = molecular target: Nuclear receptor subfamily 1 group I member 2 (Homo sapiens) (UniProt O75469); experiment: ATG_PXR_TRANS: Attagene TRANS-FACTORIAL HepG2 Assay for human Pregnane X Receptor (PXR) (AID 2283008; active = hit-call score of the fitted dose curve at least 0.9, where 1 is the maximum)
Summary of the method: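 Transient HepG2 transfectants carrying multiplexed reporter transcription units; PXR activity read through a Gal4 chimera. 24 h exposure. RT-PCR/CE fluorescence; upward curve fit referenced to DMSO.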

[16] = molecular target: human Peroxisome Proliferator-activated Receptor alpha (PPARa), PPARA (gene 5465) (UniProt Q07869); experiment: ATG_PPARa_TRANS: Attagene TRANS-FACTORIAL HepG2 Assay for human Peroxisome Proliferator-activated Receptor alpha (PPARa) (AID 2283001; active = hit-call score of the fitted dose curve at least 0.9, where 1 is the maximum)
Summary of the method: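 Transient HepG2 transfection, GAL4-UAS reporters, NR-Gal4 chimeras; 24 h compound exposure. Readout: reporter transcripts by RT-PCR, 6-FAM primer extension, HpaI digest, capillary electrophoresis. Positive direction vs DMSO baseline.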

[17] = molecular target: human Peroxisome Proliferator-activated Receptor delta (PPARd), PPARD (gene 5467) (UniProt Q03181); experiment: ATG_PPARd_TRANS: Attagene TRANS-FACTORIAL HepG2 Assay for human Peroxisome Proliferator-activated Receptor delta (PPARd) (AID 2283002; active = hit-call score of the fitted dose curve at least 0.9, where 1 is the maximum)
Summary of the method: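 HepG2 cells transiently transfected with GAL4-UAS multiplexed reporter units driven by exogenous chimeric NR-GAL4 proteins; 24 h compound exposure. Reporter mRNA measured by RT-PCR, 6-FAM primer extension, HpaI digestion and capillary electrophoresis; gain of signal fitted relative to DMSO.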

[18] = molecular target: Retinoic acid receptor alpha (Homo sapiens) (UniProt P10276); experiment: ATG_RARa_TRANS: Attagene TRANS-FACTORIAL HepG2 Assay for human Retinoic Acid Receptor alpha (RARa) (AID 2283005; active = hit-call score of the fitted dose curve at least 0.9, where 1 is the maximum;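 for AC50: potency for increased reporter signal meaning RARa activation over DMSO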)
Summary of the method: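 HepG2 transiently transfected with multiplex GAL4-UAS reporter units including a human RARa–GAL4 chimera; 24 h compound exposure. Reporter mRNA quantified by RT-PCR, 6-FAM labeling and capillary electrophoresis; gain of signal versus DMSO.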

[19] = molecular target: human Retinoic Acid Receptor gamma (RARg), RARG (gene 5916) (UniProt P13631); experiment: ATG_RARg_TRANS: Attagene TRANS-FACTORIAL HepG2 Assay for human Retinoic Acid Receptor gamma (RARg) (AID 2283009; active = hit-call score of the fitted dose curve at least 0.9, where 1 is the maximum)
Summary of the method: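 Gain-of-signal relative to DMSO is reported from fluorescent capillary electrophoresis of RT-PCR reporter products. These came from HepG2 cells expressing transfected RARg-GAL4 chimeras with UAS reporters, harvested 24 h after dosing.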

Measured: AC50

human Peroxisome Proliferator-activated Receptor delta (PPARd), PPARD (gene 5467), sequence (Q03181 whole entry, looked up, the tested form may be a part): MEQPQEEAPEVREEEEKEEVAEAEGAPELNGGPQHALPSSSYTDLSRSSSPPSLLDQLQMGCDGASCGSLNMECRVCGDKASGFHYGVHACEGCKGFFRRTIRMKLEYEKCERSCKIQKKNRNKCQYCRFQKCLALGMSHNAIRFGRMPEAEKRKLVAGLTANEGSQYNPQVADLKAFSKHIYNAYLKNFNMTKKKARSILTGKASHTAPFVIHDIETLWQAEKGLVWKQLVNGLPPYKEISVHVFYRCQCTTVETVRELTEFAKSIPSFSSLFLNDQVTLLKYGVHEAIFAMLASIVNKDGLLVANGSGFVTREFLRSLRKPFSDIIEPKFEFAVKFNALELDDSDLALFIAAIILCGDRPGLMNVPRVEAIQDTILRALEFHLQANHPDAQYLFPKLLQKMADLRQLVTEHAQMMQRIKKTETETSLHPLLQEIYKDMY
human Retinoic Acid Receptor gamma (RARg), RARG (gene 5916), sequence (P13631 whole entry, looked up, the tested form may be a part): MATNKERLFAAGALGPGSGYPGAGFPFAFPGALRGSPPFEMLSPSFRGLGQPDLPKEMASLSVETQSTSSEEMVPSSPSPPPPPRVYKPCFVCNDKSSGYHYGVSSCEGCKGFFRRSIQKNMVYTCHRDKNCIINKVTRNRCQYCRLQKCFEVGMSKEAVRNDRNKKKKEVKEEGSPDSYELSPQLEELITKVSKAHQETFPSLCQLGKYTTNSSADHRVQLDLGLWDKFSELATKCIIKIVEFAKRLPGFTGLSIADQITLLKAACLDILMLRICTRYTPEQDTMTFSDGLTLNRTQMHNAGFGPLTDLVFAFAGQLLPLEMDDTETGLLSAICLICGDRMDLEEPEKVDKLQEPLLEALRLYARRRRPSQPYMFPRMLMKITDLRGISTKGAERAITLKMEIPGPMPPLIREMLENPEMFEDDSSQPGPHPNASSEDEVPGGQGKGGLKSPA
Nuclear respiratory factor 1 (Homo sapiens), sequence (Q16656 whole entry, looked up): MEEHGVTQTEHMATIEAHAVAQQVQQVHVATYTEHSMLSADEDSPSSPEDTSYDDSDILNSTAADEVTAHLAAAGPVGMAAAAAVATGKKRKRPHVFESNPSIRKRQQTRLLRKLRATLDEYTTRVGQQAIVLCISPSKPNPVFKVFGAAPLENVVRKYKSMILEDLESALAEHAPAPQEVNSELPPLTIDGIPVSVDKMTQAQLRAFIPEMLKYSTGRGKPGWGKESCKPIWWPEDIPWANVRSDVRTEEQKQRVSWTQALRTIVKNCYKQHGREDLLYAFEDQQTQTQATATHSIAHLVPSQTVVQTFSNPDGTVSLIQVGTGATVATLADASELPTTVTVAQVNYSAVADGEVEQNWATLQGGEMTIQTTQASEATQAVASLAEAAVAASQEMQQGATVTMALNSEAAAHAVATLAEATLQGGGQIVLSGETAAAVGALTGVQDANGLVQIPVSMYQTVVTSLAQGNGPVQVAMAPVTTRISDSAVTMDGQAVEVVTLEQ
Nuclear receptor subfamily 1 group I member 2 (Homo sapiens), sequence (O75469 whole entry, looked up, the tested form may be a part): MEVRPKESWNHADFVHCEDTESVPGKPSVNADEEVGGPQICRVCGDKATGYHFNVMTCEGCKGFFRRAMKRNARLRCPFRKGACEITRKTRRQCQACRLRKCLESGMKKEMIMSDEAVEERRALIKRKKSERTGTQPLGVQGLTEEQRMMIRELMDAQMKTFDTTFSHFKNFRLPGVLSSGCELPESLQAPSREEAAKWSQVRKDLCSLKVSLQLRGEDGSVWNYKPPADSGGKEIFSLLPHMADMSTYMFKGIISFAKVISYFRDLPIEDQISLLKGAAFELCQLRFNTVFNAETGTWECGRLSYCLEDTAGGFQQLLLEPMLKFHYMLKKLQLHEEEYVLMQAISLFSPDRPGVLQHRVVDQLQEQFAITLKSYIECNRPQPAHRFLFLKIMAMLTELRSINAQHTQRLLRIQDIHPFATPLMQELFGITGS
Myc proto-oncogene protein (Homo sapiens), sequence (P01106 whole entry, looked up): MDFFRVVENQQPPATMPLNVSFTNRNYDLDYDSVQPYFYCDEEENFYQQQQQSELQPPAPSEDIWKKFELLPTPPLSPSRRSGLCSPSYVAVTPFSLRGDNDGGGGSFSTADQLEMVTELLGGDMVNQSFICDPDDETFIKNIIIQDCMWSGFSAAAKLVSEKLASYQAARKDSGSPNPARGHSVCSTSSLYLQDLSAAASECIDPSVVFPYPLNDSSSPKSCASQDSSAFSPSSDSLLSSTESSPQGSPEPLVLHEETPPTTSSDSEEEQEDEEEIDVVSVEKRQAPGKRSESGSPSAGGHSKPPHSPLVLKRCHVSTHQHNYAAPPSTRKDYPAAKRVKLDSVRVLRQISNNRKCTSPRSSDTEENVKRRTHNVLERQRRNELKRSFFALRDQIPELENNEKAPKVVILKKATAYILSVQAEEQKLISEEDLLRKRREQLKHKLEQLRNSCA
Cellular tumor antigen p53 (Homo sapiens), sequence (P04637 whole entry, looked up): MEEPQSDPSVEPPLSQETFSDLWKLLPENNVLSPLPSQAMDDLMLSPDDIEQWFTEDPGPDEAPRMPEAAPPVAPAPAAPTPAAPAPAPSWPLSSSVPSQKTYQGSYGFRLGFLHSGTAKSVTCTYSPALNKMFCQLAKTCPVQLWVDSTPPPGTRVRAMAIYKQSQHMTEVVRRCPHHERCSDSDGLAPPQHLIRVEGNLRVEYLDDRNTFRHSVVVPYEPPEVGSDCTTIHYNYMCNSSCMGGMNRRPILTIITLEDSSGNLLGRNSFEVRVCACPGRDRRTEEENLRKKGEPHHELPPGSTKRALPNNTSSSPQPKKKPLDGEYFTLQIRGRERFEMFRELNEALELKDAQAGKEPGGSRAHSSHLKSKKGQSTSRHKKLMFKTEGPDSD
human Retinoic Acid Receptor beta (RARb), RARB (gene 5915), sequence (P10826 whole entry, looked up, the tested form may be a part): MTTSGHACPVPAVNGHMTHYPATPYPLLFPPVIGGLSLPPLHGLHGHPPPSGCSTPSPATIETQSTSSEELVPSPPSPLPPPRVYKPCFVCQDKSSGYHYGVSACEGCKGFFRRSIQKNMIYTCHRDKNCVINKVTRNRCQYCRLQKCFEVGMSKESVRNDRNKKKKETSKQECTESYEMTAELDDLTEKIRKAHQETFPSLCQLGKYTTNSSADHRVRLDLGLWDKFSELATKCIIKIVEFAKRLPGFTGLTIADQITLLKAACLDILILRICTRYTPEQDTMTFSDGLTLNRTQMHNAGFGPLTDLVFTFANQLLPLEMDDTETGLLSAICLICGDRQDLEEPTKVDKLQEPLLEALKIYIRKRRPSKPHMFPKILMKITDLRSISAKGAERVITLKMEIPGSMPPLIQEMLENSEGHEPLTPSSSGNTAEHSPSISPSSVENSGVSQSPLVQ
human Peroxisome Proliferator-activated Receptor alpha (PPARa), PPARA (gene 5465), sequence (Q07869 whole entry, looked up, the tested form may be a part): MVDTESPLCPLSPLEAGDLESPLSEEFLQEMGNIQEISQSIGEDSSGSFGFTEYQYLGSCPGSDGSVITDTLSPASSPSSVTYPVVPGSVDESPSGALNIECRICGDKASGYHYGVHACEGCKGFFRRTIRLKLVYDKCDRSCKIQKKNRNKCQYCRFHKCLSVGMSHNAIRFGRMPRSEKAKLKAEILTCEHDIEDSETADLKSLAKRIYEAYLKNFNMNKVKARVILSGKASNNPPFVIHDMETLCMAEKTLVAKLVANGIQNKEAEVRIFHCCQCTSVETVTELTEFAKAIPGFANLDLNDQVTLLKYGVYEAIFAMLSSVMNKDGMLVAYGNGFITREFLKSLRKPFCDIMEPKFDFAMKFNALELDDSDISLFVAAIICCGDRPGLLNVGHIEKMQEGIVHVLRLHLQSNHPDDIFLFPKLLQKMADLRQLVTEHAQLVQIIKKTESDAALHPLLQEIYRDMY
Peroxisome proliferator-activated receptor gamma (Homo sapiens), sequence (P37231 whole entry, looked up, the tested form may be a part): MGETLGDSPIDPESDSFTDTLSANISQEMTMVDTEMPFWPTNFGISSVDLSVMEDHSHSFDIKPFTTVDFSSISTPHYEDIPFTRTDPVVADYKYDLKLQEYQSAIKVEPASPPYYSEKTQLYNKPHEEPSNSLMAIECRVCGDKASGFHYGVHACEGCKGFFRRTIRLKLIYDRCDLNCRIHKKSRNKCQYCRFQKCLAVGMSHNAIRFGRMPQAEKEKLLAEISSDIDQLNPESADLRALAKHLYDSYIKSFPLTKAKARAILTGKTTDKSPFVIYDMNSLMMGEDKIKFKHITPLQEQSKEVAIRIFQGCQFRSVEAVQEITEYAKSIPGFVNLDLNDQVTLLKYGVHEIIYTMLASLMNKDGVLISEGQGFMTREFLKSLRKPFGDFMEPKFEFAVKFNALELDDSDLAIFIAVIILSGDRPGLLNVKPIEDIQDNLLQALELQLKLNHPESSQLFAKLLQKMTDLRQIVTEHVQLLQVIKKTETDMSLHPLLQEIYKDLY
Retinoic acid receptor alpha (Homo sapiens), sequence (P10276 whole entry, looked up, the tested form may be a part): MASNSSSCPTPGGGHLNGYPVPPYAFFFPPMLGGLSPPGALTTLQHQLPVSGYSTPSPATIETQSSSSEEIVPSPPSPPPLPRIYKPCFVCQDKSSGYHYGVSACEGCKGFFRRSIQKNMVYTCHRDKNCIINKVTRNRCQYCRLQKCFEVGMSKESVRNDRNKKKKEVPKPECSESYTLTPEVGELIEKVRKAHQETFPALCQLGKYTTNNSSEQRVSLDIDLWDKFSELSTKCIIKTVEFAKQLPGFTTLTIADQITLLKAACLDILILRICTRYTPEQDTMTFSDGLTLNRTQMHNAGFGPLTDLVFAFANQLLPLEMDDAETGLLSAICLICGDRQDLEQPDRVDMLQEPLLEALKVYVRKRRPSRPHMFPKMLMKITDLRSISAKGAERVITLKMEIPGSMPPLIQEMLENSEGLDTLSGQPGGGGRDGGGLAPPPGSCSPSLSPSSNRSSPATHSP

CCc1cccc(C)c1N(C(=O)CCl)C(C)COC (stereo not given)
active: [4] 5.18 µM | [5] 14.2 µM | [14] 13.5 µM
not listed: [16] | [17] | [18] | [19]
inactive: all other assays above

CCCCOC(=O)[C@@H](C)Oc1ccc(Oc2ccc(C#N)cc2F)cc1
not listed: [12] | [13] | [14] | [18] | [19]
inactive: all other assays above

CN(C)[C@@H]1C(=O)C(C(N)=O)=C(O)[C@@]2(O)C(=O)C3=C(O)c4c(O)cccc4[C@@](C)(O)[C@H]3[C@H](O)[C@@H]12
inactive: [1] | [2] | [4] | [5] | [7] | [8] | [9] | [10] | [16] | [11] | [13] | [15]
active: [4] 20.8 µM | [5] 13.6 µM | [10] 33 µM | [13] 20 µM

CC1(C(=O)Nc2ccc(O)c(Cl)c2Cl)CCCCC1
active: [4] 8.84 µM | [5] 22.2 µM | [14] 50 µM | [15] 9.83 µM
not listed: [7] | [12] | [13] | [16] | [18] | [19]
inactive: all other assays above

COc1cc(OC)nc(Sc2cccc(Cl)c2C(=O)O)n1
not listed: [7] | [12] | [14] | [15] | [17] | [18] | [19]
inactive: all other assays above

CCCSP(=O)(OCC)Oc1ccc(Br)cc1Cl (stereo not given)
active: [4] 2.73 µM | [5] 2.03 µM
not listed: [7] | [13] | [14] | [17]
inactive: all other assays above

CCC(=NOC/C=C/Cl)C1=C(O)CC(C2CCOCC2)CC1=O (stereo not given)
not listed: [12] | [14] | [16] | [18] | [19]
inactive: all other assays above

O=C(O)c1cc(Oc2ccc(C(F)(F)F)cc2Cl)ccc1[N+](=O)[O-]
active: [8] 29.2 µM | [18] 2.9 µM
not listed: [6] | [7] | [14] | [17]
inactive: all other assays above

Cc1ccn2nc(S(=O)(=O)Nc3c(F)cccc3F)nc2n1
not listed: [3] | [6] | [7] | [12] | [13] | [14] | [17] | [18]
inactive: all other assays above
